Molecules are shown by their SMILES. Activity calls are given as the source filed them. The calls were made as follows: active = hit-call score of the fitted dose curve at least 0.9, where 1 is the maximum; inactive = score below 0.9.

Read-out in test [1]: Thrombomodulin, THBD (gene 7056)
Put plainly: BSK_CASM3C_Thrombomodulin: BioMAP Diversity Plus: CASM3C Assay for Thrombomodulin Biomarker Activity (AID 2283051).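 Also: thrombomodulin protein level measured by ELISA 24 h after dosing.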 To be noted: primary human coronary artery smooth muscle cells; actives raise or lower the signal.

Read-out in test [2]: Tissue Factor, F3 (gene 2152)
Put plainly: BSK_CASM3C_TissueFactor: BioMAP Diversity Plus: CASM3C Assay for Tissue Factor Biomarker Activity (AID 2283052).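 Also: cell surface tissue factor protein level read by ELISA.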 The following applies: primary human coronary artery smooth muscle cells; actives raise or lower the signal.

Read-out in test [3]: Interferon-gamma inducible Protein 10 (IP10), CXCL10 (gene 3627)
Put plainly: BSK_hDFCGF_IP10: BioMAP Diversity Plus: hDFCGF Assay for Interferon-gamma inducible Protein 10 (IP10) Biomarker Activity (AID 2283053). To be noted: primary human foreskin fibroblasts; actives raise or lower the signal. An outline of the steps: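 Chemical-treated human skin fibroblasts (primary) were sampled at 24 h for IP-10 by ELISA. Both increases and decreases relative to DMSO were scored.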

Read-out in test [4]: Urokinase-type plasminogen activator receptor (uPAR), PLAUR (gene 5329)
The test can be described thus: BSK_CASM3C_uPAR: BioMAP Diversity Plus: CASM3C Assay for Urokinase-type plasminogen activator receptor (uPAR) Biomarker Activity (AID 2283054).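 Also: cell-surface uPAR protein level quantified by ELISA.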 To be noted: primary human coronary artery smooth muscle cells; actives raise or lower the signal.

Read-out in test [5]: Vascular cell adhesion molecule 1 (VCAM1), VCAM1 (gene 7412)
Put plainly: BSK_CASM3C_VCAM1: BioMAP Diversity Plus: CASM3C Assay for Vascular cell adhesion molecule 1 (VCAM1) Biomarker Activity (AID 2283055).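 Also: VCAM-1 protein level quantified by ELISA on the cells.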 The following applies: primary human coronary artery smooth muscle cells; actives raise or lower the signal.

Read-out in test [6]: Collagen III, COL3A1 (gene 1281)
Put plainly: BSK_hDFCGF_CollagenIII: BioMAP Diversity Plus: hDFCGF Assay for Collagen III Biomarker Activity (AID 2283056). To be noted: primary human foreskin fibroblasts; actives raise or lower the signal. An outline of the steps:
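ELISA readout of Collagen III in human dermal (foreskin) fibroblasts, taken 24 h post-treatment. Gain or loss relative to DMSO vehicle fitted in both directions.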

Read-out in test [7]: Epidermal growth factor receptor (EGFR), EGFR (gene 1956)
The test can be described thus: BSK_hDFCGF_EGFR: BioMAP Diversity Plus: hDFCGF Assay for Epidermal growth factor receptor (EGFR) Biomarker Activity (AID 2283057). To be noted: primary human foreskin fibroblasts; actives raise or lower the signal. An outline of the steps:
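Cell-based multiplexed assay in primary human foreskin fibroblasts. EGFR is read by ELISA 24 h after treatment and compared with DMSO controls.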

Read-out in test [8]: Interleukin-8 (IL8), CXCL8 (gene 3576)
The test can be described thus: BSK_hDFCGF_IL8: BioMAP Diversity Plus: hDFCGF Assay for Interleukin-8 (IL8) Biomarker Activity (AID 2283058). To be noted: primary human foreskin fibroblasts; actives raise or lower the signal. An outline of the steps: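 IL-8 levels read by ELISA at 24 hours after dosing human skin fibroblast cultures. Parallel SRB staining assessed overt cytotoxicity, and gain or loss of signal was fitted against DMSO control.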

The nature of test [9]: BSK_hDFCGF_Proliferation: Cell Proliferation Assessment in the BioMAP Diversity Plus: hDFCGF Assay (AID 2283059).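 Also: curves fitted for both rise and fall of signal versus DMSO baseline.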 The following applies: primary human foreskin fibroblasts. An outline of the steps: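 Total protein read at 560 nm after 0.1% SRB staining of TCA-fixed human skin fibroblasts, […]. Activity is fitted in both directions relative to DMSO as baseline.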

Read-out in test [10]: Macrophage colony-stimulating factor (MCSF), CSF1 (gene 1435)
The test can be described thus: BSK_hDFCGF_MCSF: BioMAP Diversity Plus: hDFCGF Assay for Macrophage colony-stimulating factor (MCSF) Biomarker Activity (AID 2283060). To be noted: primary human foreskin fibroblasts; actives raise or lower the signal. A digest of the protocol: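 M-CSF levels read by ELISA at 24 h post-dosing in human skin fibroblasts. Parallel cultures stained with SRB assessed cytotoxicity at the same time point; response fitted in both directions against the DMSO baseline.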

For `Cc1ccccc1CO[C@@H]1C[C@@]2(C(C)C)CC[C@]1(C)O2`, the result in test [1], in test [2], in [3], in test [4], in [5] and in [6] was inactive. In addition, the result in test [7], in test [8], in [9] and in test [10] was inactive.

Regarding `CCOCCOC(C)=O`, the outcome in test [1], in test [2], in test [3], in [4], in [5] and in [6] was inactive. The outcome in test [7], in test [8], in [9] and in [10] was inactive.

Take `Clc1ccc(C(Cl)(Cl)Cl)cc1`: the result in test [1], in test [2], in test [3], in test [4], in test [5] and in test [6] was inactive. Besides, the result in test [7], in test [8], in test [9] and in test [10] was inactive.

`Cc1ccccc1O`: the result in test [1], in [2], in test [3], in test [4], in test [5] and in test [6] was inactive. Moreover, the result in test [7], in test [8], in test [9] and in [10] was inactive.

Turning to `CCNc1nc(NC(C)C)nc(SC)n1`, the result in test [1], in test [2], in test [4], in [5], in test [6] and in [7] was inactive. Besides, the result in [8], in test [9] and in test [10] was inactive. Moreover, the half-maximal activity concentration (AC50) (commonly the concentration at which the activity in the assay is half-maximal) in test [3] is 30.4 µM (active).

As for `C=CC(N)=O`, the outcome in test [1], in [2], in test [3], in test [4], in test [5] and in test [6] was inactive. The outcome in test [7], in test [8], in test [9] and in test [10] was inactive.

In the case of `Oc1ccc(C(c2ccc(O)cc2)(C(F)(F)F)C(F)(F)F)cc1`, the half-maximal activity concentration (AC50) in test [1] is 29.2 µM (active); in [3], 16.6 µM (active); in [5] it was 31 µM (active); in [6], 13.1 µM (active); in test [8], 30.6 µM (active); in [9], 12.4 µM (active). Also, the half-maximal activity concentration (AC50) in test [10] was 14.8 µM (active). Further, the outcome in test [2], in test [4] and in test [7] was inactive.

Take `Oc1ccc(Cl)cc1Cl`: the outcome in test [1], in test [2], in test [3], in test [4], in test [5] and in test [6] was inactive. Moreover, the result in test [7], in test [8], in test [9] and in test [10] was inactive.

For `CCCN(CCC)N=O`, the outcome in test [1], in test [2], in test [3], in test [4], in [5] and in [6] was inactive. Further, the result in [7], in test [8], in [9] and in test [10] was inactive.

On to `Cc1cc(-c2ccc(N)c(C)c2)ccc1N`, for which the outcome in test [1], in test [2], in [3], in test [4], in [5] and in test [6] was inactive. The result in [7], in test [8], in test [9] and in test [10] was inactive.

Regarding `CCC(=O)O[C@H]1CC[C@H]2[C@@H]3CCC4=CC(=O)CC[C@]4(C)[C@H]3CC[C@]12C`, the result in [1], in [2], in [4], in test [5] and in test [7] was inactive. Also, the AC50 is 38.2 µM (active) in [8], 30.6 µM (active) in test [9] and 31.3 µM (active) in test [10].

As to `Clc1ccc(Cl)cc1`, the outcome in [1], in [2], in test [3], in test [4], in test [5] and in test [6] was inactive. In addition, the outcome in test [7], in [8], in test [9] and in test [10] was inactive.

Regarding `COS(=O)(=O)OC`, the outcome in test [1], in [2], in test [3], in test [4], in test [5] and in [6] was inactive. For the same molecule, the outcome in test [7], in [8], in test [9] and in test [10] was inactive.

On to `O=S(=O)(O)C(F)(F)C(F)(F)C(F)(F)C(F)(F)C(F)(F)C(F)(F)F`, for which the outcome in [1], in test [2], in [3], in [4], in [5] and in [6] was inactive. Besides, the outcome in test [7], in test [8], in test [9] and in test [10] was inactive.

Take `Cc1cc(O)ccc1Cl`: the result in [1], in [2], in test [3], in test [4], in test [5] and in test [6] was inactive. Besides, the result in [7], in test [8], in [9] and in test [10] was inactive.

In the case of `CCCCCCCCCc1ccc(O)cc1`, the half-maximal activity concentration (AC50) in [1] was 37.8 µM (active); in test [2], 28.7 µM (active); in test [3] it was 14.1 µM (active); in [4] it was 38.2 µM (active); in [5] it was 33.6 µM (active); in test [6], 9.87 µM (active). The AC50 in [8] was 17.2 µM (active); in test [9], 5.93 µM (active); in test [10], 13.6 µM (active). Also, the result in test [7] was inactive.

For the molecule `C=CC(=O)NCNC(=O)C=C`, the result in test [1], in test [2], in test [3], in [4], in test [5] and in test [6] was inactive. For the same molecule, the outcome in test [7], in [8], in test [9] and in [10] was inactive.

Source of the values: PubChem BioAssay (EPA / NIEHS).
